Records with an inconclusive call do not appear. Calls follow the shape of the dose curve; as a rule, active = well fitted curve in either direction with a large enough effect (not every such curve was filed as active); inconclusive = small, poorly fitted or top-dose-only effect, or another doubt; inactive = flat fitted curve, though single readings scatter.
assay: NFAT Signaling Pathway (AID 444); details: Jurkat NFAT-bla M1, carbachol, beta-lactamase ratio, 5 h; at 17.2 µM (top of the series) unless noted;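 also: carbachol stimulus at about its EC50 of 1 µM final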
Outline: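 Jurkat cells carrying an NFAT-driven β-lactamase reporter and co-transfected muscarinic M1 receptor were treated with compound plus carbachol (1 uM final, an EC50 level) for 5 h at 37 °C. CCF4 loading followed for 1 h at RT; 460/530 nm ratio gave %activity.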
% is scaled to controls: 0 for no effect and ±100 for the full control effect.

Activity change, negative = inhibition, inactive:
O=C(Nc1ccccn1)c1ccc(=O)[nH]n1 0.366%
CCCCOc1ccccc1/C=c1/sc2nc(-c3oc4ccccc4c3C)nn2c1=O -23.5%
COc1cccc(-c2nn3c(-c4ccco4)nnc3s2)c1 2.73%
Cc1cc(/C=N/n2cnnc2)c(C)n1-c1ccc2c(c1)OCO2 -13%
Cc1nc(SC2C=CS(=O)(=O)C2)n[nH]1 (stereo not given) 11.6%
COC(=O)CNc1nc(-c2cccnc2)nc2ccccc12 -5.87%
O=C1C=C(O)CC(c2cccs2)C1 (stereo not given) -1.83%
COc1ccc2[nH]c(C)c(C(=O)CN3CCOCC3)c2c1 -9.22%
O=C(O)CCCC(=O)N1CCN(C(c2ccccc2)c2ccccc2)CC1 7.29%
COc1ccc(C=NCCC2(O)CC(C)N(C)CC2C)cc1 (stereo not given) 9.42%
Cc1c(=O)n(OCc2c(F)cccc2F)c2ccccc2[n+]1[O-] -0.573%
COc1ccc(-c2onc(C)c2-c2ccccc2)c(O)c1 9.81%
O=C(O)c1ccc(COc2c(F)c(F)c(F)c(F)c2F)o1 -0.748%
O=C(O)C(O)c1ccco1 (stereo not given) -2.98%
CCCCOc1ccc(-c2nnc(N)s2)cc1 25.3%
COC(=O)CSCC(=O)Nc1cc2c(cc1C(C)=O)OCO2 29.7%
Cc1nnc2n(-c3ccccc3)c(=O)c3c4c(sc3n12)CCCC4 -2.17%
Cc1cccc2c1NC(C)CC2C (stereo not given) 11.8%
COc1cccc(C2CC(c3ccccc3Cl)n3nc(N)nc3N2)c1 (stereo not given) -4.65%
C=CCOc1nc2c(c(=O)n(Cc3ccc(Cl)c(Cl)c3)c(=O)n2C)n1C -2.4%
Cc1ccc2c(c1)C(CCN)C(=O)N2Cc1ccccc1 (stereo not given) -9.23%
CC1(C)Cc2c(C#N)c(N3CCN(C(=O)c4ccccc4)CC3)nc(-c3ccco3)c2CS1 -24.6%
CC1(C)Cc2c(C#N)c(NCCN3CCOCC3)nc(-c3ccco3)c2CO1 5.08%
Cc1ccc(N(Cc2cc3ccccc3[nH]c2=O)C(=O)c2ccco2)c(C)c1 25.5%
COc1ccc2nc(SCC(=O)O)nc(C)c2c1 7.89%
Cc1ccc(-n2nc3cc(Cl)c(NC(=O)c4ccco4)cc3n2)cc1 -3.83%
CC(C)(C)C1=Nn2c(nnc2C2CCCCC2)SC1 -6.37%
CCN(CC)CCN1C(=O)C(=O)/C(=C(/O)c2c(C)[nH]c(C(=O)OC)c2C)C1c1ccccc1 (stereo not given) -8.53%
CCOC(=O)C(Oc1ccc(=O)[nH]n1)C(C)=O (stereo not given) 5.95%
COc1cc(C2C(C#N)=C(N)Oc3cc(C)n(CCN4CCOCC4)c(=O)c32)cc(OC)c1OC (stereo not given) 6.98%
CCOC(=O)C1/C(=N\O)CC(C)(O)C(C(=O)OCC)C1c1ccc(N(C)C)cc1 (stereo not given) 2.58%
Nc1ccc(Cl)cc1/C(=N/O)c1ccccc1 -13.5%
COCCN(CCOC)C(=O)C12CCC(C)(C(=O)C1)C2(C)C (stereo not given) 8.02%
Oc1ccc2ccccc2c1C=NC12CN3CCN(CN(C3)C1)C2 -22.1%
N#Cc1nc(-c2cccs2)oc1NCCc1ccccc1 -0.887%
O=C(O)CC(C(=O)OCCOc1ccccc1)N1CCOCC1 (stereo not given) -6.82%
COc1ccccc1C(=O)Nc1cc(Cl)ccc1O -2.92%
CCOP(=O)(c1ccccc1)c1nc(-c2ccc(F)cc2)oc1N1CCCCC1 (stereo not given) 3.09%
CN(C)C(CN1C(=O)C2CC=CCC2C1=O)c1cn(C)c2ccccc12 (stereo not given) 4.1%
COc1cccc2c(=O)c(SC(F)(F)C(F)C(F)(F)F)c(C)[nH]c12 (stereo not given) 4.93%

assay: Stat Signaling Pathway (AID 446); details: ME-180 SIE beta-lactamase reporter, IL-6 stimulated, 5 h; at 17.2 µM (top of the series) unless noted;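 also: ME-180 cervical cancer cells given 40 pM IL-6 alongside compound; SIE-controlled beta-lactamase reporter measured as 460/530 nm FRET emission ratio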
Outline: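 ME-180 cells carrying a SIE-driven beta-lactamase reporter are stimulated with 40 pM IL-6 for 5 h at 37C in the presence of compound. The 460/530 nm FRET substrate ratio is read after 2.5 h at RT. Data are normalised to 300 pM IL-6 and to 125 nM JAK inhibitor controls.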

activity, negative = inhibition, inactive:
O=C(Nc1ccccn1)c1ccc(=O)[nH]n1 1.32%
CCCCOc1ccccc1/C=c1/sc2nc(-c3oc4ccccc4c3C)nn2c1=O -12.5%
COc1cccc(-c2nn3c(-c4ccco4)nnc3s2)c1 6.95%
Cc1cc(/C=N/n2cnnc2)c(C)n1-c1ccc2c(c1)OCO2 -0.639%
Cc1nc(SC2C=CS(=O)(=O)C2)n[nH]1 (stereo not given) 2.19%
COC(=O)CNc1nc(-c2cccnc2)nc2ccccc12 -8.59%
O=C1C=C(O)CC(c2cccs2)C1 (stereo not given) -2.06%
COc1ccc2[nH]c(C)c(C(=O)CN3CCOCC3)c2c1 -2.66%
O=C(O)CCCC(=O)N1CCN(C(c2ccccc2)c2ccccc2)CC1 0.344%
COc1ccc(C=NCCC2(O)CC(C)N(C)CC2C)cc1 (stereo not given) 11.9%
Cc1c(=O)n(OCc2c(F)cccc2F)c2ccccc2[n+]1[O-] 2.13%
COc1ccc(-c2onc(C)c2-c2ccccc2)c(O)c1 -25.2%
O=C(O)c1ccc(COc2c(F)c(F)c(F)c(F)c2F)o1 -10.8%
O=C(O)C(O)c1ccco1 (stereo not given) 1.78%
CCCCOc1ccc(-c2nnc(N)s2)cc1 10.7%
COC(=O)CSCC(=O)Nc1cc2c(cc1C(C)=O)OCO2 9.85%
Cc1nnc2n(-c3ccccc3)c(=O)c3c4c(sc3n12)CCCC4 10.4%
Cc1cccc2c1NC(C)CC2C (stereo not given) 13.3%
COc1cccc(C2CC(c3ccccc3Cl)n3nc(N)nc3N2)c1 (stereo not given) -3.07%
C=CCOc1nc2c(c(=O)n(Cc3ccc(Cl)c(Cl)c3)c(=O)n2C)n1C 7.85%
Cc1ccc2c(c1)C(CCN)C(=O)N2Cc1ccccc1 (stereo not given) 5.36%
CC1(C)Cc2c(C#N)c(N3CCN(C(=O)c4ccccc4)CC3)nc(-c3ccco3)c2CS1 9.81%
CC1(C)Cc2c(C#N)c(NCCN3CCOCC3)nc(-c3ccco3)c2CO1 -0.141%
Cc1ccc(N(Cc2cc3ccccc3[nH]c2=O)C(=O)c2ccco2)c(C)c1 -13%
COc1ccc2nc(SCC(=O)O)nc(C)c2c1 3.73%
Cc1ccc(-n2nc3cc(Cl)c(NC(=O)c4ccco4)cc3n2)cc1 -1.11%
CC(C)(C)C1=Nn2c(nnc2C2CCCCC2)SC1 22.7%
CCN(CC)CCN1C(=O)C(=O)/C(=C(/O)c2c(C)[nH]c(C(=O)OC)c2C)C1c1ccccc1 (stereo not given) -3.34%
CCOC(=O)C(Oc1ccc(=O)[nH]n1)C(C)=O (stereo not given) 2.15%
COc1cc(C2C(C#N)=C(N)Oc3cc(C)n(CCN4CCOCC4)c(=O)c32)cc(OC)c1OC (stereo not given) -2.02%
CCOC(=O)C1/C(=N\O)CC(C)(O)C(C(=O)OCC)C1c1ccc(N(C)C)cc1 (stereo not given) -4.68%
Nc1ccc(Cl)cc1/C(=N/O)c1ccccc1 -5.27%
COCCN(CCOC)C(=O)C12CCC(C)(C(=O)C1)C2(C)C (stereo not given) 3.59%
Oc1ccc2ccccc2c1C=NC12CN3CCN(CN(C3)C1)C2 -13.6%
N#Cc1nc(-c2cccs2)oc1NCCc1ccccc1 -12.8%
O=C(O)CC(C(=O)OCCOc1ccccc1)N1CCOCC1 (stereo not given) -1.47%
COc1ccccc1C(=O)Nc1cc(Cl)ccc1O -4.42%
CCOP(=O)(c1ccccc1)c1nc(-c2ccc(F)cc2)oc1N1CCCCC1 (stereo not given) 4.79%
CN(C)C(CN1C(=O)C2CC=CCC2C1=O)c1cn(C)c2ccccc12 (stereo not given) -3.79%
COc1cccc2c(=O)c(SC(F)(F)C(F)C(F)(F)F)c(C)[nH]c12 (stereo not given) 2.33%

From PubChem BioAssay (NCATS)
